RE007 growth inh: less growth of the S. pombe RE007 Vpr strain | S. pombe RE007 Vpr strain, BacTiter-Glo ATP luminescence, 24 h | Potency, µM (series often up to 92.2 µM), for inactives: at the top dose activity change, negative = less growth, actives largely listed as inhibitors | 0.21% of 360,000 active; active means well fitted falling curve with a large enough effect; inconclusive means small, poorly fitted or top-dose-only effect; inactive means no such curve, though single readings can be large or run the other way; further: potency means the concentration at half of the fitted maximal effect; nearly all actives have a fitted effect of over 50% in size
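Fission yeast strain RE007, carrying one chromosomally integrated HIV-1 vpr copy, was seeded at OD 0.01 in PMG+AL medium with 23 nL pinned compound. After 24 h at 30 °C and 99% humidity, viability was read by BacTiter-Glo luminescence.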
FMDV antiviral: antivirals against foot and mouth disease virus. FMDV antiviral cell-based qHTS. Potency, µM (doses to about 57.9 µM), for the others: at the highest dose activity change, negative = inhibition, hits mostly inhibitors. 1.2% of 410,000 active. AID 1159524; calls by dose curve; tested in HEK293T cells; further: read-out not given here; potency means the concentration at half of the fitted maximal effect; nearly all actives have a fitted effect of over 45% in size
HCMV inh: inhibitors of human cytomegalovirus | HFF cells, HCMV-luciferase reporter, 72 h; stronger effect = lower value | activity change, negative = inhibition, % at 57.5 µM | 4.5% of 410,000 active; in the data active means activity change below about -60%; inconclusive means no clear call, values can overlap the other calls; inactive means above about -39%
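Human foreskin fibroblasts infected with luciferase-reporter HCMV at MOI 1 PFU/cell, compounds at two doses. Luciferase measured 72 h post infection; normalized to buffer-only basal and Salinomycin (10uM) controls.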
FBPA Giardia inh: blocks Giardia fructose-bisphosphate aldolase activity | A8B2U2 | purified Giardia FBPA | Potency, µM (doses to about 59.6 µM), inactives show at the highest dose activity, negative = inhibition, usual class: inhibitors | 0.71% of 290,000 active | AID 2451; further: potency means the concentration at half of the fitted maximal effect; nearly all actives have a fitted effect of over 55% in size
Target sequence (A8B2U2 whole entry, looked up): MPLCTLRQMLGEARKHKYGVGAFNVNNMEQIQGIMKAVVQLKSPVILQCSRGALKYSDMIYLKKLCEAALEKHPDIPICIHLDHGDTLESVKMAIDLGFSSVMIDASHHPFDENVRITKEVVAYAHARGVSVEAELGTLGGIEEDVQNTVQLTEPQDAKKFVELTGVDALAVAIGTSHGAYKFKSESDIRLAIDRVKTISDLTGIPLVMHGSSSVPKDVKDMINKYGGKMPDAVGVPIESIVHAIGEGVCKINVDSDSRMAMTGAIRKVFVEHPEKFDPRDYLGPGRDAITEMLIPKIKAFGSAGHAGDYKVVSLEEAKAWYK
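40 nM FBPA preincubated 10 min at RT with compound (up to 57.5 uM final), then substrate plus GAPDH/TPI/NAD/arsenate coupling and diaphorase/resazurin added. Fluorescence read after 20 min at RT, 525/598 nm.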
Sm TGR inh: S. mansoni TGR enzyme inhibition | Q962Y6 | purified TGR, DTNB reduction, TNB absorbance 405 nm | Potency, µM (series often up to 114 µM), for inactives: at the highest dose activity change, negative = inhibition, most hits filed as inhibitors | 3% of 360,000 active; further: potency means the concentration at half of the fitted maximal effect; nearly all actives have a fitted effect of over 60% in size
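TGR 20 nM + NADPH 100 uM (dispensed conc.), cpd preinc 15 min RT; start with NADPH (500 uM addition) then DTNB (15 mM addition). Kinetic TNB absorbance, 405 nm filter. Four-parameter Hill fit across titration.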
Tb PYK inh: T. brucei pyruvate kinase inhibition | Q57TT1 | TbPYK enzyme, Kinase-Glo Plus ATP luminescence, 45 min | Potency, µM (titrated, usually from 76.8 µM), inactives show top-dose activity, negative = inhibition, usual class: inhibitors | 0.12% of 410,000 active | AID 624173; further: potency means the concentration at half of the fitted maximal effect; nearly all actives have a fitted effect of over 50% in size
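Screened from lowest to highest concentration, compounds were pinned into TbPYK/substrate mixtures, and ADP (130 uM final) was added. Plates sat at room temperature for 45 min prior to Kinase-Glo Plus detection by luminescence.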
Active calls of the source: *; ? = inconclusive; . = no result shown; ! = not confirmed by another sample; [ ] = dose if it differs, or a comment. Only some compounds are listed: those with a hit (about 7.7% of all), similar ones and a draw of the others. Unless noted, the call rests on the fitted dose curve; in most records, active means well fitted curve in the direction sought with a large enough effect; inconclusive means small, poorly fitted or top-dose-only effect, or another doubt; inactive means no such curve, though single readings can be large; an effect the other way counts as inactive or inconclusive. On the % scale 0 is the no-effect control and ±100 the full control effect.

SMILES | RE007 growth inh | FMDV antiviral | HCMV inh | FBPA Giardia inh | Sm TGR inh | Tb PYK inh
COc1ccc(NC(=O)c2c(N)c(C(=O)c3ccc(C)cc3)n3ccccc23)cc1OC | . | -11% | -20 | . | 1% | 1%
COc1ccc(NC(=O)c2cc3c(s2)-c2c(C)cccc2OC3)cc1Cl | . | 0% | 7 | . | -7% | -4%
COc1cc2c(cc1OC)C(COc1ccccc1OC)N(C(=O)c1ccccc1OC)CC2 (centres undefined) | . | 0% | -106* | . | -4% | -4%
COc1ccc(NC(=O)c2cccc(S(=O)(=O)N(C)c3ccccc3)c2)cn1 | 12% | 35µM* | -75* | 3% | -3% | -21%
Cc1ccc(CSc2nnc(Nc3ccc(C)cc3)s2)cc1 | -3% | -5% | 9 | -10% | 1% | -1%
O=Nc1c(O)n(Cc2ccc(Cl)cc2Cl)c2ccccc12 | 22µM* | -28% | ? | 14% | 22% | -2%
COc1ccc(NS(=O)(=O)c2ccc3oc(=O)c4[nH]c(=O)c(=O)n(C)c4c3c2)cc1 | 4% | -6% | -23 | 9% | 50µM* | 2%
COc1ccc(C2CC(=O)C(c3ccccc3OC)=CN2Cc2ccccc2)cc1 (centres undefined) | . | . | 27 | . | . | .
O=C(c1ccccc1NS(=O)(=O)c1cccc([N+](=O)[O-])c1)N1CCCC1 | -18% | 5% | -79* | -11% | -26% | -12%
O=c1c(Br)c(Br)cnn1-c1ccccc1 | ? | 14µM* | -97* | -3% | 3.2µM* | 5%
CCC(=O)Nc1ccc(N2CCCCC2)c(C(=O)Nc2ccc(OC)cc2)c1 | 4% | -5% | -81* | 2% | -10% | -4%
CCc1cccc(CC)c1NC(=O)COC(=O)C1(c2ccc(Cl)cc2)CCCC1 | -5% | -27% | -36 | 2% | -3% | 1%
C[C@@H]1CN(Cc2ccc3c(c2)CN(Cc2cccn2-c2ccccn2)CCO3)C[C@H](C)O1 | . | -8% | . | . | . | .
CC(=O)O[C@H]1CC[C@]2(C)C3CC[C@]4(C)[C@@H]([C@H](C)/C=C/[C@H](C)C(C)C)CC[C@H]4[C@@]34C=C[C@]2(C1)N(C(=O)c1ccccc1)O4 (some centres undefined) | . | . | 7 | . | . | .
c1ccc2c(SCc3cn4ccccc4n3)nncc2c1 | -19% | 59% | -60* | -17% | -11% | 0%
O=C(CCCSc1nc2ccccc2[nH]1)N1CCN(c2ccc([N+](=O)[O-])cc2)CC1 | -12% | 18µM* | -27 | -2% | -14% | 3%
Cc1nn(-c2ccccc2)c(C)c1NC(=O)COc1ccccc1C#N | 1% | -5% | -35 | . | . | 6%
CCc1nnc(N2CCN(c3ncnc4c3oc3ccccc34)CC2)s1 | 4% | 22µM* | ? | 10% | -31% | 4%
CCOc1ccccc1-n1nnnc1SCC(=O)NC(=O)NCc1ccco1 | -3% | 0% | 41 | -1% | 45µM* | 2%
Cc1ccccc1N1CC(C(=O)N2CCc3ccccc32)CC1=O (centres undefined) | 19% | -3% | -4 | . | 6% | -1%
O=C1NC[C@H](Cc2ccccc2)N(C[C@H]2CCCN2C[C@H](Cc2ccccc2)N2C[C@H](Cc3ccc(O)cc3)N(CCc3ccccc3)C(=O)C2=O)C1=O | 9% | -19% | -73* | . | . | -3%
CCN1CCN(C(=O)c2cc(NC(=O)COC)cc3nc(-c4ccncc4)n(C)c23)CC1 | . | -9% | . | . | . | .
COc1ccc(CN2CCN(C(=O)CCC(=O)Nc3nnc(C(F)(F)F)s3)CC2)cc1F | -9% | -27% | -34 | 7% | -2% | 0%
Cc1ccc(CSCC(=O)Nc2ccccc2C(=O)O)cc1 | 1% | 48% | -79* | -12% | 8% | -3%
O=S(=O)(c1ccccc1)N1CCN=C1SCc1cccnc1 | -7% | -1% | -40 | ? | -12% | -6%
CCC(C(=O)NC(=O)NC(C)=O)c1ccccc1 (centres undefined) | . | . | . | . | . | -9%
CCOc1ccc(C2CC(=O)n3nc(-c4ccc(C)cc4)nc3S2)cc1 (centres undefined) | . | 3% | -3 | . | 7% | 2%
CC(=O)N1CCc2cc(Br)cc(S(=O)(=O)CCC(=O)N3CCN(c4ccccc4)CC3)c21 | . | 5% | -8 | . | -7% | 3%

Compound activity as filed in PubChem BioAssay.
